RPL19A-GFP yeast – RPL19A-GFP expression modulators in yeast, primary screen, cell-based, S. cerevisiae, multiplex flow cytometry, MLPCN | S. cerevisiae RPL19A-GFP strain, 3 h; stronger effect = lower value | percent response vs DMSO, % at 10 µM | 0.3% of 330,000 active;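 active = percent response vs DMSO below 50%; inconclusive = fewer than 70 events counted for the yeast strain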;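 note: median channel GFP fluorescence of the barcoded RPL19A-GFP strain; ratio of sample median GFP to plate DMSO average so 100% = DMSO; lower means less RPL19A-GFP as with rapamycin TOR inhibition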
MEP2 TOR yeast – modulators of MEP2-GFP levels in yeast, primary screen, S. cerevisiae, multiplex flow cytometry, MLPCN library. S. cerevisiae MEP2-GFP strain, 3 h; 100% = DMSO control level. GFP response vs DMSO, % at 10 µM. 0.51% of 330,000 active;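 active = GFP response versus DMSO above a set limit, roughly screen mean plus 3 SD, cut at about 180% in these data; inconclusive = fewer than 70 cells counted for a yeast strain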;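 note: median GFP fluorescence of the barcode-gated MEP2-GFP cells per well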
CIT2 TOR yeast – modulators of CIT2-GFP expression in yeast, primary screen, S. cerevisiae, GFP fusion, multiplex flow cytometry, MLPCN library. S. cerevisiae CIT2-GFP strain, 3 h; 100 means same as DMSO wells. GFP response vs DMSO, % at 10 µM. 0.065% of 320,000 active. AID 2029, 2009;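 active = GFP response relative to DMSO above a set limit, near the screen mean plus 3 SD, cut at about 150% in these data; inconclusive = Fewer than 70 cells measured for a yeast strain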;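 note: ratio of well median GFP fluorescence to mean of DMSO wells on the plate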
Efflux pump inh – inhibitors of Candida efflux pumps in yeast, primary screen, S. cerevisiae, Nile Red, multiplex | AID 485275, 2010 | 0.44% of 330,000 active | inhibition, % at 10 µM | S. cerevisiae Candida pump triplex;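 active = plate passing quality check with inhibition over a set limit, or well fluorescence over plate mean plus 4 SD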;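 note: Nile Red retained in pooled yeast measured as flow cytometry median fluorescence; 0% = buffer negative control and 100% = Enniatin B positive control; higher means more Nile Red kept so more efflux inhibition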
AGP1-GFP MLPCN – modulators of AGP1-GFP expression in yeast TOR pathway, primary screen, cell-based, multiplex flow cytometry, S. cerevisiae, MLPCN library; 0.02% of 320,000 active; AID 2066, 2009; 3 h; GFP as percent of DMSO wells; GFP response vs DMSO, % at 10 µM;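 active = GFP response relative to DMSO above a set limit, near screen average plus 3 SD, cut at about 150% in these data; inconclusive = fewer than 70 cells counted for the yeast strain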;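 note: median GFP channel fluorescence of the gated AGP1 strain per well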
LAP4-GFP MLPCN – modulators of LAP4-GFP expression in yeast, primary screen, S. cerevisiae, multiplex flow cytometry, MLPCN library; GFP response vs DMSO, % at 10 µM; 0.34% of 320,000 active; 3 h; median GFP as percent of DMSO wells;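 active = GFP response vs DMSO above a set limit, about the screen mean plus 3 SD, cut at about 150% in these data; inconclusive = under 70 cell events counted for the yeast strain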
* marks the source's active call; other numbers are inactive results; ? = inconclusive; . = not tested or not shown; [ ] = another dose, or the depositor's remark. A selection: hits, their analogues and other compounds. The true share with any hit is near 1.3%.

SMILES	RPL19A-GFP yeast	MEP2 TOR yeast	CIT2 TOR yeast	Efflux pump inh	AGP1-GFP MLPCN	LAP4-GFP MLPCN
O=C(Nc1nc(-c2ccccn2)cs1)c1ccc(-c2ccccc2F)o1	55	173	?	0	24	170*[may fluoresce violet]
CCCN1CCN(C(=O)Cn2ncc3c([nH]c4ccc(C)cc43)c2=O)CC1	65	186*[may fluoresce violet]	?	0	19	99
Cc1ccc(NC(=O)CCC(=O)NNC(=O)COc2ccc([N+](=O)[O-])cc2)c(C)c1	109	101	91	0	95	72
CCCc1nnc(SCC(=O)N2CCCCC2)n1CC1CCCO1 (configuration not stated)	65	200*[may fluoresce violet]	?	0	31	96
CSc1ccccc1NC(=O)CN(C)C(=O)COc1cccc2cccnc12	94	95	88	0	90	93
O=[N+]([O-])c1cccc(-c2ccc(/C=N/Nc3nc(N4CCCCC4)nc(N4CCCCC4)n3)o2)c1	89	115	102	0	103	152*
CCc1ccc(CC2(O)CC(C)N(C)CC2C)cc1 (configuration not stated)	103	102	100	0	102	104
C/C(=N\NC(=O)c1nnn(-c2nonc2N)c1CSc1ccccc1)c1cccnc1	107	119	112	0	112	112
COc1ccc(OC)c(NC(=O)C2CCN(S(=O)(=O)c3cccs3)CC2)c1	102	104	103	0	111	94
COc1cccc(-c2sc3ccccc3c2-c2ccc(OCCN3CCCCC3)cc2)c1	89	100	81	0	92	130
CC(=O)N[C@@H](CC(=O)N[C@H](CCC(=O)O)C(=O)O)C(=O)O	47*[may fluoresce violet]	528*[may fluoresce violet]	?	0	16	100
Cc1ccc(S(=O)(=O)NC(=O)NCC2CCN(S(=O)(=O)c3ccccc3)CC2)cc1	99	104	94	1	88	91
CCc1ccccc1NC(=O)COC(=O)C1C2CC3OC(=O)C1C3C2 (configuration not stated)	49*[may fluoresce violet]	754*[may fluoresce violet]	?	0	24	101
O=C(OCn1nnc2ccccc2c1=O)C1=COCCO1	64	312*[may fluoresce violet]	?	0	23	95
CCN(CC)c1ccc(C2C(C(C)=O)C(=O)CC(C)(O)C2C(C)=O)cc1 (configuration not stated)	14*[may fluoresce violet]	249*[may fluoresce violet]	?	0	?	?
CCN1CCN(C(c2ccc(C(F)(F)F)cc2)c2ccc3cccnc3c2O)CC1 (configuration not stated)	82	154	92	0	27	94
CC1(C)C2CCC(C2)C1(C)NC(=O)CN1CCOCC1 (configuration not stated)	42*[may fluoresce violet]	308*[may fluoresce violet]	?	0	?	92
O=S(=O)(c1ccccc1)N1CCN(CC2CC3C=CC2C3)CC1 (configuration not stated)	100	105	104	0	101	106
CCCn1c(=N)c(C#N)cc2c(=O)n3ccccc3nc21	73	298*[may fluoresce violet]	?	0	16	80
O=C(CSc1nnnn1-c1ccc(F)cc1)NCc1cccs1	105	104	103	0	97	94
CCOc1cc(C2C3=C(CCCC3=O)N(CC(=O)O)C3=C2C(=O)CCC3)ccc1OC	94	88	88	0	86	78
Cn1c(=O)c2c(ncn2CCOc2ccc(F)cc2)n(C)c1=O	40*[may fluoresce violet]	?	?	0	?	70
CC1Oc2ccccc2N(CC(=O)c2ccccc2)C1=O (configuration not stated)	103	101	99	-1	105	101
Cc1cc(C)c2c(C)[nH]nc2n1	100	101	98	0	109	110
CCCCC[C@H](O)/C=C/[C@@H]1[C@@H](CCCCCCC(=O)O)[C@@H](O)C[C@H]1O	81	150	101	0	109	175*
SMILES	RPL19A-GFP yeast	MEP2 TOR yeast	CIT2 TOR yeast	Efflux pump inh	AGP1-GFP MLPCN	LAP4-GFP MLPCN
O=C(NC(=S)Nc1ccc(O)cc1)c1cncc(Br)c1	100	104	110	0	113	136
CCn1c(COc2ccccc2)nnc1SCC(=O)NC1CC1	97	103	92	0	93	99
CCCc1cc(=O)[nH]c2nnc(SCC(=O)Nc3cccc(NC(C)=O)c3)n12	99	106	101	0	99	103
O=C(CCNc1ccc(F)cc1)c1ccco1	44*[may fluoresce violet]	276*[may fluoresce violet]	?	0	22	98
Cc1ccc(CN2CCNC(=O)C2CC(=O)N(C)CCc2cnn(C)c2)cc1 (configuration not stated)	109	98	102	0	93	68
Cc1nn(Cc2ccc([N+](=O)[O-])cc2)c(=O)n1-c1cccc(Cl)c1	96	217*	116	0	108	140
O=C(Nc1nc2c(s1)CCCC2)c1cc2n(n1)C(C(F)(F)F)CC(C1CC1)N2 (configuration not stated)	61	182*[may fluoresce violet]	?	0	.	85
Cc1ccc(C(=O)COC(=O)COc2ccccc2[N+](=O)[O-])s1	98	101	97	0	99	104
Cc1ccc2c(c1)/C(=C/c1ccc(F)cc1)C(=O)N2	77	133	52	0	85	153*
CCOc1ccc(Cl)cc1S(=O)(=O)N1CCC(C(=O)N2CCCC2)CC1	102	100	102	0	99	95
CC(=O)Nc1ccc(S(=O)(=O)N2CCN(c3cc(C)nc4ncnn34)CC2)cc1	124	111	107	0	116	114
Cc1cc(C)c(S(=O)(=O)Nc2ncn[nH]2)c(C)c1	108	96	97	0	88	66
Cc1c(C(=O)NCCSCc2cccc(C(F)(F)F)c2)cnn1-c1ccc(F)cc1	71	96	66	0	17	153*
CC(C)C[C@H](NC(=O)N1CCn2c1nc1ccccc12)C(=O)N[C@@H](C(=O)O)c1ccccc1	100	107	98	0	102	102
O=C(c1ccc(N2CCCC2)c([N+](=O)[O-])c1)N1CCN(CCO)CC1	48*[may fluoresce violet]	189*[may fluoresce violet]	?	0	?	70
CCOC(=O)Cn1c2c(c(=N)c3ccccc31)CCC2	55	229*[may fluoresce violet]	?	0	.	98
COc1ccccc1C1c2ccc3ccccc3c2Oc2ncn(CCCO)c(=N)c21 (configuration not stated)	24*[may fluoresce violet]	352*[may fluoresce violet]	?	0	?	75
CCOc1ccc(S(=O)(=O)N2CCC(C(=O)NCCc3ccccc3)CC2)cc1	103	107	111	0	97	102
Cc1nnc(OCc2nc3ccccc3n2C)c2ccccc12	56	217*	83	0	73	99

Assay outcomes (PubChem BioAssay)
